The supplement of paper PMC10849652
Targets with a hit are over-represented here; the source holds about 8,800 in all. About 0.5% of all pairs of compound and target were hits.

Compound: Cc1sc2c(c1C)C(c1ccc(Cl)cc1)=N[C@@H](CC(=O)OC(C)(C)C)c1nnc(C)n1-2
Assay: log2 fold change, soluble protein after heating vs DMSO (PISA); higher = thermal stabilisation; K562 lysate, 10 uM; active = over 0.2 and 3.5 SD of the protein, either way, in both replicates (recomputed)
Outline: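 The values are log-two fold changes in thermal stability compared with solvent controls and come from duplicates. They were obtained by TMTpro 16plex LC-MS/MS, with channel sums equalised, on the supernatant after 21,000xg for 90 min. That supernatant came from crude K562 extract at 1 mg/mL protein treated with 10 μM compound for 30 min, heated for 3 min across 48°C-58°C, pooled and brought to 0.5% NP-40 at 4°C.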

Chain of UniProt Q9H3M7 (Q9H3M7 whole entry, looked up): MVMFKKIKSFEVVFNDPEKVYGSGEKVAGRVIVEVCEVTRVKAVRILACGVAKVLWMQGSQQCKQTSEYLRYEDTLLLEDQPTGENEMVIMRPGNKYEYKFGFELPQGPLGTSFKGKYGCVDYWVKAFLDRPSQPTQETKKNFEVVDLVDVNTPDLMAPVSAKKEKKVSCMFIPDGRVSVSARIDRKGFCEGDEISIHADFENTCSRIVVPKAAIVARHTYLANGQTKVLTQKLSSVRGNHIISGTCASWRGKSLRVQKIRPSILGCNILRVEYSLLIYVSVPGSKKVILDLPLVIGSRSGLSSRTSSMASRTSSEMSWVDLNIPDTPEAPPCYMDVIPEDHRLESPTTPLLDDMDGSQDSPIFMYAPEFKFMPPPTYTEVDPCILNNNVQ
Chain of UniProt Q14166 (Q14166 whole entry, looked up): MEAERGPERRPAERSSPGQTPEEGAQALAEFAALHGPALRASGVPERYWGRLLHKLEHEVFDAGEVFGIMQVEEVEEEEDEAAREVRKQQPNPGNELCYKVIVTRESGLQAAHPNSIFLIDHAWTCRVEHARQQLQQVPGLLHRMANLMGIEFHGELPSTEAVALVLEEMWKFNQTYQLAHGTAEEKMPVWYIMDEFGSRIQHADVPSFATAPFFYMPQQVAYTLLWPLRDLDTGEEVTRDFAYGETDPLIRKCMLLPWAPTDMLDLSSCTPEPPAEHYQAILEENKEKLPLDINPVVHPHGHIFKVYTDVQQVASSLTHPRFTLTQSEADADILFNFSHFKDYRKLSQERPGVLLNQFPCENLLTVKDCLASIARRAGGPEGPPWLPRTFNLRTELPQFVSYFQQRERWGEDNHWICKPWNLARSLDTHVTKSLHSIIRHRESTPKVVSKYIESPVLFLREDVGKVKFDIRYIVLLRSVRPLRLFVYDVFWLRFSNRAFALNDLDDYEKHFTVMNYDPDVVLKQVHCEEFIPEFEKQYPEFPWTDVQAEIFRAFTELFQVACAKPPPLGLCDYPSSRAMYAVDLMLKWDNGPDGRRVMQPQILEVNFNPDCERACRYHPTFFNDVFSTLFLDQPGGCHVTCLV
Chain of UniProt Q9NUY8 (Q9NUY8 whole entry, looked up): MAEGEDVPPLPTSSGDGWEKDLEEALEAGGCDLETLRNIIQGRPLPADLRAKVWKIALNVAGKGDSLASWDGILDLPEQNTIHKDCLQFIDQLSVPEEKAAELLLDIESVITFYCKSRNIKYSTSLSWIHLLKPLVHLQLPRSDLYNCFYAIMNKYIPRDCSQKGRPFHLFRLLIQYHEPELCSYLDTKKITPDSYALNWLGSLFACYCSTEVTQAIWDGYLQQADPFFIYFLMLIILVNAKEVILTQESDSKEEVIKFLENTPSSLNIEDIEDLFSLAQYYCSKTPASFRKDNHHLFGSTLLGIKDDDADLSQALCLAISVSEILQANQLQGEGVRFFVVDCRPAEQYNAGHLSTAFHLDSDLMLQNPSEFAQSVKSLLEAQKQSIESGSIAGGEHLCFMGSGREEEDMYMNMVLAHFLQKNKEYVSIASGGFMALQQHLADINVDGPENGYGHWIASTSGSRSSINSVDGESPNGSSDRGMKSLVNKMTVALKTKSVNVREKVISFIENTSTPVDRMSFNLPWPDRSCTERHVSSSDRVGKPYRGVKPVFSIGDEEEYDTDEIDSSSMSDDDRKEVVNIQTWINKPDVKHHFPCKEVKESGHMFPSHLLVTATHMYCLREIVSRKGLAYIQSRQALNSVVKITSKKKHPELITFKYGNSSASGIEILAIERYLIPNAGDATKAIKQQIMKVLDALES
Chain of UniProt P06753 (P06753 whole entry, looked up): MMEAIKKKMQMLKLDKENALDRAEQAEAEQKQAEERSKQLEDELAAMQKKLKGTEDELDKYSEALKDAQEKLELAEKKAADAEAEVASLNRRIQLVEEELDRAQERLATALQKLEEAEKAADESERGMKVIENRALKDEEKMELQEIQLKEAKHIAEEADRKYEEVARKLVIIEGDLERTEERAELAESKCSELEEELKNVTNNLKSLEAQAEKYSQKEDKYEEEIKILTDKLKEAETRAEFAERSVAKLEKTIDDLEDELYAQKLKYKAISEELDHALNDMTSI
Chain of UniProt Q9UJT0 (Q9UJT0 whole entry, looked up): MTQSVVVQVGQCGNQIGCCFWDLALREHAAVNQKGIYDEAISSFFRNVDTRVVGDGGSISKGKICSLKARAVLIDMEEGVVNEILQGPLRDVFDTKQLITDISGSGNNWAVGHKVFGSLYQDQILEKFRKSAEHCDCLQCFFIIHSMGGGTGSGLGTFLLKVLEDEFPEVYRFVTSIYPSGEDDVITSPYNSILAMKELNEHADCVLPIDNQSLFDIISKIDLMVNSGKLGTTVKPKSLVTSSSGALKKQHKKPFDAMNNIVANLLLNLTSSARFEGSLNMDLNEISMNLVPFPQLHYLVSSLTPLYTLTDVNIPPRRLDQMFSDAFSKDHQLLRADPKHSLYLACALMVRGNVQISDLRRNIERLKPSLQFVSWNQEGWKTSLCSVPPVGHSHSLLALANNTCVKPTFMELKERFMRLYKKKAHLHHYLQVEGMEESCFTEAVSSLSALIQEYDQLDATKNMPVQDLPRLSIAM
Chain of UniProt Q5JUR7 (Q5JUR7 whole entry, looked up): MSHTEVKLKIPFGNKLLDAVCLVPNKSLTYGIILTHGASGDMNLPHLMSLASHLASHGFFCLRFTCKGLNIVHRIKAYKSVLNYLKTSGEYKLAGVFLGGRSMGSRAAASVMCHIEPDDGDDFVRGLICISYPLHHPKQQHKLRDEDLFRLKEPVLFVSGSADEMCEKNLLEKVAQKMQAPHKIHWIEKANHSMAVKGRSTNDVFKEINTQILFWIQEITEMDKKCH
Chain of UniProt Q9NZI7 (Q9NZI7 whole entry, looked up): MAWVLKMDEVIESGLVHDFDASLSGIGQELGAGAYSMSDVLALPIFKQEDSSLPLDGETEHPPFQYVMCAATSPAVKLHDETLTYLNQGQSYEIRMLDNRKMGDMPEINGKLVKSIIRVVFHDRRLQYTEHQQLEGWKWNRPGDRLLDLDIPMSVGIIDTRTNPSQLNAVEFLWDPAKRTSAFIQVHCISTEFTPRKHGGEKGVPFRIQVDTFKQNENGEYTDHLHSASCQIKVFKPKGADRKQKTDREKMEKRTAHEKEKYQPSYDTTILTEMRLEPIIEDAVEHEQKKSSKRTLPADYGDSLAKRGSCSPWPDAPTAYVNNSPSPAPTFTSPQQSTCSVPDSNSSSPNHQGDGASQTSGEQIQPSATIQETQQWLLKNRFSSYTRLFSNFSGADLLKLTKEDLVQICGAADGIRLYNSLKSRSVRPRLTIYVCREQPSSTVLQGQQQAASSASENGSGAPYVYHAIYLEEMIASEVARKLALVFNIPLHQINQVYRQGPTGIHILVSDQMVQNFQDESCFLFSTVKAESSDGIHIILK
Chain of UniProt Q9Y2W6 (Q9Y2W6 whole entry, looked up): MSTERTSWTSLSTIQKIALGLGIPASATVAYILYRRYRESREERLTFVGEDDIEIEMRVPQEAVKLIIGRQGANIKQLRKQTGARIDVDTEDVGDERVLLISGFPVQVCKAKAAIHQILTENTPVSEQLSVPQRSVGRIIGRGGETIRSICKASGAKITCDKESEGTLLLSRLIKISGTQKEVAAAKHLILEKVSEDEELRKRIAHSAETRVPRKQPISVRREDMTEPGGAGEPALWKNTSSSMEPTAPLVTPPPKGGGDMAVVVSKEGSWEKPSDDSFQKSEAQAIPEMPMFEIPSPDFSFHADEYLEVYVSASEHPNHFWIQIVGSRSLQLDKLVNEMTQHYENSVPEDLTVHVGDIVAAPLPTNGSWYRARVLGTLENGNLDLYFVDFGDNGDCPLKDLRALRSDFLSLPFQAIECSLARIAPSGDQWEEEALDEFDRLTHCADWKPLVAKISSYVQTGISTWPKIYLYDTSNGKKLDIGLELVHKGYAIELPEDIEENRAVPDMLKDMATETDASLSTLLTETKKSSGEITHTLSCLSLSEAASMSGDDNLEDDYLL
Chain of UniProt Q5U3C3 (Q5U3C3 whole entry, looked up): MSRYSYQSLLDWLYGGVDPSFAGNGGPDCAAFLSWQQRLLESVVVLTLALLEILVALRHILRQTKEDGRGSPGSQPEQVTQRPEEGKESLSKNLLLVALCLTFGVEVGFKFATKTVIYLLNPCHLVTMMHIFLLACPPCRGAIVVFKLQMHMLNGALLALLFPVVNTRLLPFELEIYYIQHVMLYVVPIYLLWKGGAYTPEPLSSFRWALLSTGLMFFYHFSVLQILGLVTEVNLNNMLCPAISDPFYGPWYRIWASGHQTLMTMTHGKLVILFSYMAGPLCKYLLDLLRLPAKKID
Chain of UniProt Q9BZV1 (Q9BZV1 whole entry, looked up): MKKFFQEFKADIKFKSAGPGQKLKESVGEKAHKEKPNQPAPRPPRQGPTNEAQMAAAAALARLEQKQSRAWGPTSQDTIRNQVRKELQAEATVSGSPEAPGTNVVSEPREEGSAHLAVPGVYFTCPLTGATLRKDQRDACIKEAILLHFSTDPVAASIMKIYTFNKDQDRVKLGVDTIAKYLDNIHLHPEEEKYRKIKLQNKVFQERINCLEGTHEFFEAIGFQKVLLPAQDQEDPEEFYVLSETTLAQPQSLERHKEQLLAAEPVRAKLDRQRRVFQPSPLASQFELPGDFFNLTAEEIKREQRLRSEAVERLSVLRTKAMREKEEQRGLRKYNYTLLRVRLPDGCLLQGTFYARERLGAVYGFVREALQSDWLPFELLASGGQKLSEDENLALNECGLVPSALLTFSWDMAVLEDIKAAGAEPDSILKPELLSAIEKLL
Chain of UniProt Q9H497 (Q9H497 whole entry, looked up): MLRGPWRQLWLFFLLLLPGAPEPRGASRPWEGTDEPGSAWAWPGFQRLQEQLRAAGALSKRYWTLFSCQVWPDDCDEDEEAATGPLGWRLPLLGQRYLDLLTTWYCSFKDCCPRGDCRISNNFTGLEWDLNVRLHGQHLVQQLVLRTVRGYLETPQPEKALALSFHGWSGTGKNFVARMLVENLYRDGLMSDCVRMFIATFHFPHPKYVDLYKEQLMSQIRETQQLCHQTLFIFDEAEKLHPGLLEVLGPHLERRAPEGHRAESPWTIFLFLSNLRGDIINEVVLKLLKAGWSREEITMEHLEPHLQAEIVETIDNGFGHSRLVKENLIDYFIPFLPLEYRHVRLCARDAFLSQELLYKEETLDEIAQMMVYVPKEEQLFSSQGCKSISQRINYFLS

| Target | log2 fold change |
| --- | --- |
| TRNAU1AP (UniProt Q9NX07) | -0.025 (inactive) |
| TERF2IP (UniProt Q9NYB0) | -0.03 (inactive) |
| TFIP11 (UniProt Q9UBB9) | -0.002 (inactive) |
| TBC1D8B (UniProt Q0IIM8) | -0.013 (inactive) |
| UBE2H (UniProt P62256) | -0.046 (inactive) |
| TMPO isoform 2 (UniProt P42167) | -0.069 (inactive) |
| TELO2 (UniProt Q9Y4R8) | 0.056 (inactive) |
| TMEM263 (UniProt Q8WUH6) | -0.138 (inactive) |
| TTLL12 (UniProt Q14166) | 0.015 (inactive) |
| TTC37 (UniProt Q6PGP7) | -0.3 (inactive) |
| TUBB2A (UniProt Q13885) | 0.003 (inactive) |
| TTF2 (UniProt Q9UNY4) | 0.127 (inactive) |
| UBAP2L isoform 5 (UniProt Q14157) | 0.029 (inactive) |
| TUBA4A (UniProt P68366) | -0.024 (inactive) |
| TEX30 (UniProt Q5JUR7) | -0.1 (inactive) |
| TECR (UniProt Q9NZ01) | 0.017 (inactive) |
| TUBGCP3 (UniProt Q96CW5) | 0.008 (inactive) |
| TMPO (UniProt P42166) | 0.011 (inactive) |
| TIMELESS (UniProt Q9UNS1) | 0.012 (inactive) |

| Target | log2 fold change |
| --- | --- |
| TPM3 (UniProt P06753) | 0.015 (inactive) |
| TMEM164 (UniProt Q5U3C3) | -0.217 (inactive) |
| TMEM14C (UniProt Q9P0S9) | -0.015 (inactive) |
| TXNIP (UniProt Q9H3M7) | 0.016 (inactive) |
| TUBE1 (UniProt Q9UJT0) | -0.064 (inactive) |
| TDRKH (UniProt Q9Y2W6) | 0.005 (inactive) |
| TPM1 isoform 4 (UniProt P09493) | 0.003 (inactive) |
| UBXN6 (UniProt Q9BZV1) | 0.022 (inactive) |
| TRAPPC10 (UniProt P48553) | -0.004 (inactive) |
| TMEM199 (UniProt Q8N511) | -0.046 (inactive) |
| TUBA1B (UniProt P68363) | 0.015 (inactive) |
| UBP1 (UniProt Q9NZI7) | 0.009 (inactive) |
| TOR3A (UniProt Q9H497) | 0.018 (inactive) |
| TBC1D23 (UniProt Q9NUY8) | 0.016 (inactive) |
| TRIM33 (UniProt H0Y612) | 0.021 (inactive) |
| TFCP2 (UniProt Q12800) | -0.013 (inactive) |
| TNPO3 (UniProt Q9Y5L0) | 0.009 (inactive) |
| TUBGCP2 isoform 4 (UniProt Q9BSJ2) | 0.018 (inactive) |
| TTC5 (UniProt Q8N0Z6) | 0.039 (inactive) |
